High-throughput results as filed in PubChem.
A selection: hits, their analogues and other compounds. The true share with any hit is near 3.8%.
FAS-TE inh = FAS thioesterase domain inhibitors, primary screen, biochemical, fluorescence intensity, uHTS; Fatty acid synthase (Homo sapiens), P49327; recombinant FAS-TE, OMFH fluorogenic substrate, fluorescence endpoint; inhibition, % at 15 µM; actives 0.67% (n = 360,000); AID 602261, 2012;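 active = compounds whose normalised, plate-corrected inhibition of enzyme fluorescence in the single-dose primary screen is 50% or more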;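 also: 0% = DMSO with enzyme and 100% = substrate without enzyme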
Mot1-301 SUMO = yeast Mot1-301 growth rescue at high temperature, primary screen, SUMOylation pathway inhibitor project, S. cerevisiae, ATP luminescence, 38.5C; S. cerevisiae Mot1-301 growth rescue; percent above DMSO median, 100 means doubled; growth rescue, % at 18.8 µM; actives 1% (n = 320,000); AID 2716, 2010;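 active = every valid replicate shows activation above 250% relative to neutral control wells; inactive = the rest, any valid replicate at or below 250%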;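 also: OY570 slx delta 5 strain wells were the positive control but not used for scaling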
Cardio protect = cardioprotection against H2O2-induced cell death, primary screen, uHTS, H9c2 cells, ATPLite luminescence; actives 0.63% (n = 360,000); AID 588492, 2011; protection from H2O2 cell death, % at 20 µM; H9c2 cardiomyocytes, H2O2 injury protection, 2 h;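 active = compounds giving at least 50% protection of heart cells from peroxide-induced death in the single-dose screen, raw or plate-pattern-corrected value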;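 also: 0% = DMSO wells with peroxide and 100% = DMSO wells without peroxide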
aDG glyco act = activators of alpha-DG glycosylation, primary screen, uHTS, Pro5-aDG cells, AlphaScreen. alpha-DG glycosylation AlphaScreen (IIH6); 0% Pro5, 100% B10-LARGE cell signal. activation, % at 10 µM. actives 0.22% (n = 360,000). AID 624168, 2012;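 active = activation of at least 8% versus controls, or a plate z-score of at least 8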;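 also: Pro5 are CHO cells carrying HIG-tagged alpha-DG that lacks glycosylation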
CR mimetic SO = reduction of superoxide in aged yeast, primary screen, HTS. S. cerevisiae aged cells, superoxide DHE fluorescence; hits give low values. superoxide response (% of plate mean), % at 10 µM. actives 0.18% (n = 330,000). AID 2690, 2010;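 active = superoxide response under a set limit, about three screen SD below normal, cut at about 65% in these data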;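 also: yeast aged for seven days with compound at 30 °C before DHE staining; 100% = average MFI of all compound-treated wells on the plate with controls excluded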
MPTP block = mitochondrial permeability transition pore inhibitors, primary screen, biochemical, isolated mouse mitochondria, absorbance. inhibition, % at 10 µM. Ca2+ swelling absorbance, 30 min. AID 602449, 2012. actives 1.4% (n = 360,000);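 active = inhibition of 50% or more, scaled per plate between neutral and stimulator controls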;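 also: 0% = DMSO wells given calcium and 100% = 1 mM EGTA wells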
Yeast Mot1 SUMO = growth restoration of Mot1-301 yeast on galactose, dose response, SUMO pathway inhibitor project, whole organism, S. cerevisiae, ATP luminescence, cherry-picked samples; shares compounds with Mot1-301 SUMO; S. cerevisiae Mot1-301 galactose growth, 24 h; -100 = growth of slx-deleted rescue strain; growth activity, percent, % at 42 µM; 2,300 tested, under 10 active; AID 493004, 2010;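 active = Signal drops as the depositor expects, and the fitted half-maximal dose is no more than ten times the top valid tested dose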;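 also: more negative values mean stronger growth rescue toward the control strain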
* marks the source's active call; other numbers are inactive results; · = not tested or not shown; + = active, no number.

SMILES | FAS-TE inh | Mot1-301 SUMO | Cardio protect | aDG glyco act | CR mimetic SO | MPTP block | Yeast Mot1 SUMO
CCc1ccc2nc(-c3cccc(C)c3)nc(SCC(=O)NCC3CCCO3)c2c1 (stereo not given) | -8.4 | 404.2* | -3.6 | 0.0 | 100.7 | 5.4 | 0.4
Cc1ccc(S(=O)(=O)NCC(C)n2cncn2)cc1 (stereo not given) | -7.1 | 532.6* | -1.5 | -0.1 | 91.8 | 0.9 | 0.6
COCCn1c(N2CCCC2)nc2c1c(=O)[nH]c(=O)n2C | -2.6 | -0.1 | 6.1 | 0.1 | 97.0 | -0.1 | ·
O=C(CN1CCN(c2ccccc2F)CC1)Nc1nnc(C(F)(F)F)s1 | -0.4 | + | -3.9 | -0.2 | 86.2 | 0.6 | 0.1
COc1cccc(CCNC(=O)CC2C(=O)NCCN2Cc2ccc(C)o2)c1 (stereo not given) | -4.8 | 15.0 | -3.8 | 0.8 | 116.5 | -2.9 | ·
O=C(NNC(=O)C1CC=CCC1)c1ccccc1Cl (stereo not given) | -0.7 | -7.4 | 2.6 | -0.1 | 96.1 | 1.4 | ·
COC(=O)c1cc2ccccc2n1S(=O)(=O)c1ccccc1 | 10.7 | -6.5 | -8.7 | 0.1 | 108.3 | -0.7 | ·
O=C1c2cccc3c(N4CCCCC4)ccc(c23)C(=O)N1CCO | -59.4 | 423.8* | -16.5 | 0.3 | 103.9 | 0.5 | 0.7
N=c1ncn(CC(O)CO)c2nc(N3CCOCC3)[nH]c12 (stereo not given) | -6.7 | 456.9* | 10.0 | 0.3 | 108.1 | 0.0 | 0.3
CCN1C(=O)N(C)[C@@H](c2ccccc2)C(C(=O)OC)=C1C | 1.6 | 948.4* | 2.9 | 0.0 | 104.7 | -0.6 | 0.5
N#CC1=C(N)Nc2ncnn2C1c1ccc([N+](=O)[O-])cc1 (stereo not given) | -0.6 | 599.2* | 0.6 | 0.0 | 102.3 | 3.6 | 0.2
CCCCc1nnc(NC(=O)CSc2nc(O)c(-c3ccccc3)c(=O)[nH]2)s1 | -2.3 | 630.8* | 2.1 | 0.6 | 99.9 | -0.3 | 0.8
COc1cc(-c2cc(=O)c3ccc(O)cc3o2)cc(OC)c1OC | 2.5 | · | 3.0 | -0.3 | · | 0.0 | ·
CCN1C(=NCCCCO)N[C@@H](c2cccc(C(F)(F)F)c2)C(C(=O)OC)=C1C | -12.0 | 657.6* | -5.8 | 0.2 | 103.8 | -0.2 | 0.8
COc1cccc(NC(=O)CN2CCN(c3ccccc3F)CC2)c1 | -2.6 | 600.4* | -12.2 | -0.3 | 110.3 | -1.8 | 0.4
O=C(OCc1nc2ccsc2c(=O)[nH]1)c1ccco1 | -5.1 | 650.5* | 7.3 | 0.1 | 111.3 | -0.5 | 0.1
CNc1csc(C)c(C)c1=O | -4.9 | 447.8* | 3.4 | -0.1 | 107.8 | 0.0 | -0.1
CCOC(=O)c1c(O)c2ccccc2n(-c2ccccc2)c1=O | -1.6 | 3.7 | 5.0 | -0.3 | 89.7 | 3.2 | ·
CCCS(=O)(=O)NC(=O)C1(C)CCN(C(=O)C2(c3ccc(Cl)cc3)CCCC2)C1 (stereo not given) | -5.0 | · | -0.9 | 0.0 | · | 0.0 | ·
O=C(CCSc1ccccc1)Nc1ncccn1 | -3.6 | 730.8* | 7.6 | -0.3 | 106.0 | -0.3 | 0.3
O=C(Nc1ccc2nc(-c3ccc4nc[nH]c4c3)[nH]c2c1)c1cccs1 | -14.8 | 465.2* | 30.9 | 0.1 | 99.5 | -0.8 | -0.1
O=C1CCCN1CCC1CCN(C2CC(=O)N(c3ccc(Cl)cc3)C2=O)CC1 (stereo not given) | -4.8 | 503.3* | -5.7 | 0.1 | 96.2 | 0.7 | -1.9
Cc1ccccc1C(=O)NC(=S)NC1CCS(=O)(=O)C1 (stereo not given) | -6.1 | 1.7 | 3.1 | -0.4 | 82.8 | -0.3 | ·
CC(OC(=O)CSc1ccc([N+](=O)[O-])cc1)C(=O)NC1CC1 (stereo not given) | 3.7 | 4.7 | 13.8 | 0.0 | 89.5 | -0.5 | ·
COc1ccc(S(=O)(=O)N2CCCC2CNC(=O)C(=O)NCc2ccccc2Cl)cc1 (stereo not given) | 15.5 | 16.4 | -6.9 | 0.2 | 86.3 | -1.0 | ·
SMILES | FAS-TE inh | Mot1-301 SUMO | Cardio protect | aDG glyco act | CR mimetic SO | MPTP block | Yeast Mot1 SUMO
CC1CC(N(C(=O)c2ccccc2Cl)c2ccccc2)c2ccccc2N1 (stereo not given) | 13.8 | 453.5* | -8.8 | -0.1 | 95.3 | -0.2 | 0.8
CC(=O)Nc1ccc(S(=O)(=O)N2CCN(S(=O)(=O)N3CCCCCC3)CC2)cc1 | -3.6 | 0.3 | -9.8 | 0.1 | 110.7 | -1.9 | ·
COc1ccc(/C=N/NC(=O)c2cccc([N+](=O)[O-])c2)cc1O | 0.3 | -11.0 | 3.7 | -0.4 | 103.2 | -1.1 | ·
COc1cccc(/C=N/NC(=O)C(=O)N2CCCCCC2)c1O | -2.9 | 5.2 | 45.2 | 0.5 | 97.0 | 0.2 | ·
O=C(Cn1nc(C(F)(F)F)c2c1CCCC2)N1CCOCC1 | -5.8 | 772.3* | 3.8 | -0.1 | 142.1 | -0.6 | -0.2
C[C@@H]1C(c2ccccc2)=NN(c2ccccc2)[C@H]1C(=O)N1CCOC1=O | 8.3 | · | -1.2 | 0.1 | 104.5 | 0.5 | ·
Nc1nc(-c2ccc3c(c2)NC(=O)CO3)cs1 | -10.6 | -7.9 | 4.8 | -0.1 | 112.4 | -2.6 | ·
O=C(CCc1nc2ccccc2[nH]1)Nc1ccc(F)cc1 | -2.4 | -14.4 | -0.4 | -0.1 | 87.7 | -1.1 | ·
Cc1ccsc1C1CC(=O)OC2=C1C(=O)CC(C)(C)C2 (stereo not given) | · | 6.0 | · | · | 95.8 | · | ·
Cc1nnc(NC(=O)c2ccc(S(=O)(=O)N3CCCCC3C)cc2)o1 (stereo not given) | -5.3 | -12.2 | 20.2 | 0.3 | 92.5 | -1.2 | ·
CC(C)CC(C(=O)NCC1CCCO1)N(C(=O)Cn1nnc(-c2ccc(F)cc2)n1)c1cccc(C(F)(F)F)c1 (stereo not given) | 22.8 | 1.7 | -2.3 | 1.6 | 73.1 | 7.6 | ·
Cc1cc(C(=O)N/N=C/c2ccc3c(c2)OCO3)c2ccccc2n1 | -1.0 | 856.0* | 0.1 | -0.2 | 104.0 | 2.0 | -0.1
O=C(CCCNC(=O)/C(=C/c1ccccc1F)NC(=O)c1ccccc1)OCc1ccccc1 | 0.9 | 495.9* | -1.4 | 0.4 | 112.5 | 1.9 | 0.7
Cc1nc(SCC(=O)O)n[nH]1 | -2.5 | + | 14.7 | 0.1 | 105.5 | 1.3 | -0.1
O=C(NNc1cccc(Cl)n1)c1cccnc1Cl | -12.8 | -2.7 | -0.5 | 0.1 | 101.2 | 0.2 | ·
COC(=O)c1ccc(N)cc1O | -17.1 | · | 8.9 | -0.2 | 88.4 | -0.2 | ·
CC(=O)N(C(C)=O)C1=C(C#N)C2(CCCCC2)Cc2ccccc21 | 7.5 | 871.4* | -2.0 | 0.0 | 105.2 | -3.8 | -1.5
CCN(CC)c1nc(Nc2ccc(Cl)cc2)nc(OCC#N)n1 | 7.3 | 734.7* | -18.2 | 0.0 | 105.7 | 2.1 | 0.8
COCCNC(=O)CC(c1ccccc1)c1ccccc1 | -5.2 | -6.8 | -3.3 | -0.1 | 89.2 | 8.7 | ·
